# “And” between values parts separate entries of the source, which are not always exact repeats. Equal entries are not always repeated. Screen size: about 360,000 compounds; about 16,000 (4.4%) were called active. Inconclusive results (about 9%) are left out. Calls follow the shape of the dose curve; as a rule, active = well fitted inhibition curve with a large enough effect; inconclusive = small, poorly fitted or top-dose-only effect; inactive = no such curve, though single readings can be large or run the other way. What follows is part of a selection rich in actives, with near analogues and random picks from the rest. Some structures have more than one record in an assay (separate samples or runs), and their calls can disagree.
# Target: Bromodomain adjacent to zinc finger domain protein 2B (Homo sapiens) (UniProt Q9UIF8)
# Sequence (Q9UIF8 whole entry, looked up, the tested form may be a part): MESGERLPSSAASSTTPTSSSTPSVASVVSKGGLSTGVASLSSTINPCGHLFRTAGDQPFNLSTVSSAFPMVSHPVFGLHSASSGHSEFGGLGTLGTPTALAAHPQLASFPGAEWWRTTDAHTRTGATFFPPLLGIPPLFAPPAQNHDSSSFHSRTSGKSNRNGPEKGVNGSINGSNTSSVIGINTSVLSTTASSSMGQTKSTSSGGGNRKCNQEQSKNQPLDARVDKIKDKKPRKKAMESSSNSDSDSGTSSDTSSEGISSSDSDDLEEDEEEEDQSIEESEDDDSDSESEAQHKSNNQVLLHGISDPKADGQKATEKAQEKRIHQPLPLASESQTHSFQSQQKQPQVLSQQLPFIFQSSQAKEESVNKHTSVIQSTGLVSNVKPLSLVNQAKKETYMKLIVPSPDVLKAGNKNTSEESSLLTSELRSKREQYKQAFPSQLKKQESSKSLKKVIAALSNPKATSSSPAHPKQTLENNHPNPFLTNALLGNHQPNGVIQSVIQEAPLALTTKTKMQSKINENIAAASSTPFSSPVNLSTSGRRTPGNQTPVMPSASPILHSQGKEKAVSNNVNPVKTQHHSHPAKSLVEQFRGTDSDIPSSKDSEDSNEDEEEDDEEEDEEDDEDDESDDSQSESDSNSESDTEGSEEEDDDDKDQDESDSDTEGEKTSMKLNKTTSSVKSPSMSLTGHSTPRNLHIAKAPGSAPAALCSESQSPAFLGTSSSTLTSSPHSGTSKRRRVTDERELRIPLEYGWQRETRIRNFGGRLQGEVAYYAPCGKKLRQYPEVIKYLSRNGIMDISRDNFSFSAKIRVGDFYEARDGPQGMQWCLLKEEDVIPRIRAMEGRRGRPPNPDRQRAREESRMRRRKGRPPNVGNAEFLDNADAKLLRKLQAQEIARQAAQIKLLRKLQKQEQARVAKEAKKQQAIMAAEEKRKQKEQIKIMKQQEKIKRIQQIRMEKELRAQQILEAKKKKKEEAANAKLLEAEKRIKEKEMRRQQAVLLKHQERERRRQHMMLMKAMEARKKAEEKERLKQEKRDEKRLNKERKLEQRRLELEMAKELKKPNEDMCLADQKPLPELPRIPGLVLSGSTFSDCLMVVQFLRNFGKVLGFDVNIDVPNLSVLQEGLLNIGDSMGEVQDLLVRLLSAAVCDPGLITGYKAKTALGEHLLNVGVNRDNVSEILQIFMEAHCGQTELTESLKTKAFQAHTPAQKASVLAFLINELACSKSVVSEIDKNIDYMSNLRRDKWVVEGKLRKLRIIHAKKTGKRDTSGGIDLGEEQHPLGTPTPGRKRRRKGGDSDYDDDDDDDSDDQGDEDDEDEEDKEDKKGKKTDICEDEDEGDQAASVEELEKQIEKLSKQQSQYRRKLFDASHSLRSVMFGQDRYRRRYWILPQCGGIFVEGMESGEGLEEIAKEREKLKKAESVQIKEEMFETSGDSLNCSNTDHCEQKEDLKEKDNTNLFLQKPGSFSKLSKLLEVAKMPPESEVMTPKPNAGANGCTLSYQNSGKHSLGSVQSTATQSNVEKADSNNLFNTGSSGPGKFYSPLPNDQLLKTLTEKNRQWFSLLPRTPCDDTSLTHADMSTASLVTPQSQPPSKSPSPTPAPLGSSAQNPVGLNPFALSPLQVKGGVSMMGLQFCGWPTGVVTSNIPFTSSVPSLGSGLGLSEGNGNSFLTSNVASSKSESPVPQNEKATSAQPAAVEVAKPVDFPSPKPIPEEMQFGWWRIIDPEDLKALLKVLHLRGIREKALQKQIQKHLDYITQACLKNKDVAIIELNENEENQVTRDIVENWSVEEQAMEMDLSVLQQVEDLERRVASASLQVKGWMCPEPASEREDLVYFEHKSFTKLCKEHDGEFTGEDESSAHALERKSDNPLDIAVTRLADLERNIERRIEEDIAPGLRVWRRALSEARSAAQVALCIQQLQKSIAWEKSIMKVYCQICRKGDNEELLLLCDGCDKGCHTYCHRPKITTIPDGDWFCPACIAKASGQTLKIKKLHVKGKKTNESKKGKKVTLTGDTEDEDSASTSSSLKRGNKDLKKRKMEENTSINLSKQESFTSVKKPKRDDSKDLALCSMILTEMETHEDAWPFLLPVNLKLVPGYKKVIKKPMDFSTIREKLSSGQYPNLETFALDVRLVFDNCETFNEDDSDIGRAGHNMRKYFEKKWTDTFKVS
# Assay: qHTS Assay for Inhibitors of BAZ2B; also: nearly all actives have a fitted effect of over 60% in size
# Conditions: AlphaScreen BAZ2B-H3K14Ac peptide displacement; series mostly up to 114 µM; activity change, negative = inhibition: at the top concentration
# In short: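 Multi-concentration screen (max 110 uM) measuring displacement of acetylated histone H3 peptide from BAZ2B by AlphaScreen, using 50 nM protein, 50 nM peptide and 10 ug/mL streptavidin donor plus Ni-chelate acceptor beads.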
# % is scaled to controls: 0 for no effect and ±100 for the full control effect; potency is read from the fitted curve at half-maximal effect.
SMILES,"activity change, negative = inhibition",Potency
COc1cc2c(=O)c(S(=O)(=O)c3ccc(C(C)C)cc3)cn(Cc3ccccc3C)c2cc1OC,-17.5% (inactive),
Fc1ccc(N2CCN(Cc3cnc(Oc4ccc(Br)cc4)s3)CC2)cc1,-9.51% (inactive),
O=[N+]([O-])c1ccccc1Nc1ccc(O)cc1,,39.8 µM (active)
CCOC(=O)CCCNC(=O)COC(=O)/C=C/c1ccc2c(c1)OCO2,-8.04% (inactive),
Cc1nc2nc(SCC(=O)NC3CCC(C)CC3)nn2c(C)c1Cc1ccccc1Cl (centres undefined),-13.3% (inactive),
CCOC(=O)c1ccc(NC2=CC(c3ccc(OCC)cc3)N(c3ccc(C(=O)OCC)cc3)C2=O)cc1 (centres undefined),-14.4% (inactive),
Cc1ccccc1CSc1nnc(-c2cccnc2)n1N,1.75% (inactive),
Oc1ccccc1N1CCN(C(=S)NCc2ccccc2)CC1,-22.6% (inactive),
CCc1nc2cccnc2n1-c1ccc(CC(=O)Nc2c(C)cccc2C)cc1,-2.4% (inactive),
O=C(N/N=C/c1ccccn1)c1cccc(NC(=O)c2ccc(Cl)cc2)c1,14.4% (inactive),
C#CCOCCOCCOCCNc1nc(N2CCN(C(=O)[C@H](CCC(=O)O)n3cc(C(N)CO)nn3)CC2)nc(N2CCN(C(=O)[C@H](CCCCN)n3cc(C(N)[C@H](C)CC)nn3)CC2)n1 (some centres undefined),,14.1 µM (active)
O=C(CCS(=O)(=O)c1ccccc1)NC1CCCC1,-1.71% (inactive),
COc1ccc(OCc2ccc(-c3nc(C#N)c(N4CCN(c5ccccc5)CC4)o3)o2)cc1,-28.8% (inactive),
COc1ccc(-n2c(SCC(=O)Nc3sc4c(c3C#N)CCCC4)nnc2-c2ccc(O)cc2)cc1,,79.4 µM (active)
CCOC(=O)c1c(/N=C/c2cc(C)ccc2O)sc2c1CCC2,,50.1 µM (active)
Cc1ccc(N=C2NC(=O)/C(=C/C=C/c3ccco3)S2)cc1C,,44.7 µM (active)
CCc1ccc(CNCc2c(C(=O)O)n(Cc3ccc(F)cc3Cl)c3cc(OC)ccc23)cc1,-4.3% (inactive),
COc1ccc(-c2onc(C)c2C)cc1S(=O)(=O)NCc1cccs1,-0.451% (inactive),
CC(C)(C)Nc1nc(-c2ccccn2)nc2ccccc12,,50.1 µM (active)
Cc1ccc2nc(N3CCN(c4cccc(Cl)c4)CC3)c3nnnn3c2c1,-7.42% (inactive),
Cc1cc(NC(=O)CSc2nnc(-c3ccc(Cl)s3)o2)no1,,39.8 µM (active)
O=C(NCC(c1ccc(Cl)cc1)N1CCOCC1)c1ccccc1F (centres undefined),-29.4% (inactive),
Cc1ccc(Cl)cc1NC(=O)Cc1ccc(-n2c(C)nc3cccnc32)cc1,-5.91% (inactive),
CCOc1ccccc1NC(=O)Cn1c(=O)n(Cc2ccco2)c(=O)c2sc3ccccc3c21,-10.3% (inactive),
CCC(=C/c1sc2ccc3ccccc3c2[n+]1C)/C=C1\Sc2ccc3ccccc3c2N1C,,50.1 µM (active)

SMILES,"activity change, negative = inhibition",Potency
O=C(CCS(=O)(=O)c1ccccc1)N(Cc1cccnc1)c1nc2c(F)cccc2s1,-1.19% (inactive),
COc1ccccc1CNS(=O)(=O)c1cc(Br)cc2c1N(C(C)=O)C(C)C2 (centres undefined),-0.972% (inactive),
Cc1cccc(N2CCN(C(=O)CCSCc3ccccc3F)CC2)c1C,17.7% (inactive),
C#CCOCCOCCOCCNc1nc(N2CCN(C(=O)CCCCCCCCCCNC(=O)[C@H]([C@@H](C)CC)n3cc(CCCCN=C(N)N)nn3)CC2)nc(N2CCN(C(=O)CCCCCCCCCCNC(=O)[C@H](CO)n3cc(CCCSC)nn3)CC2)n1,,50.1 µM (active)
CCOC(=O)c1cc2c(=O)n3ccccc3nc2n(CCCOC)c1=NC(=O)C(C)(C)Oc1ccc(Cl)cc1,6.45% (inactive),
CCCCCn1c(=O)[nH]c2cc(C(=O)Nc3ccc(F)cc3)ccc2c1=O,-13.7% (inactive),
O=S(=O)(NCc1ccco1)c1cnc(Cl)c(Cl)c1,1.63% (inactive),
CC(C)Oc1ccc(NC(=O)c2cc3ccccc3o2)cc1,-17.6% (inactive),
Cc1ccc(S(=O)(=O)Nc2nc3ccccc3nc2N2CCc3ccccc3C2)cc1,-0.716% (inactive),
O=C(Cc1ccc(Cl)cc1)NC(=S)Nc1ccccc1O,-24.5% (inactive),
O=C(NCC(c1cccnc1)N1CCc2ccccc21)c1cccc(C(F)(F)F)c1 (centres undefined),-2.57% (inactive),
COc1ccc(NC(=O)c2ccc3oc(=O)c(S(=O)(=O)c4ccc(F)cc4)cc3c2)c(OC)c1,-14.1% (inactive),
Cc1ccc(Cl)cc1N1CCN(C(=O)CN2C(=O)COc3ccc(S(=O)(=O)N4CCOCC4)cc32)CC1,4.23% (inactive),
Cc1c(C)n(Cc2ccc(Cl)cc2)c2ccc(C(=O)N3CCN(c4ccccc4F)CC3)cc12,-36.9% (inactive),
COc1ccc(OCCCCN2CCC(C)CC2)cc1,,79.4 µM (active)
COc1ccc2cc(CNc3ccc(OC)c(OC)c3)c(=O)n(CC(=O)Nc3ccccc3F)c2c1,0.402% (inactive),
O=C(Nc1nc(-c2cccnc2)cs1)c1ccccc1F,12.8% (inactive),
COc1ccc(-c2nn3c(=O)cc(CN4CCN(C(=O)c5ccc(OC)c(OC)c5)CC4)nc3s2)cc1,1.38% (inactive),
Cc1c(Cl)cccc1NC(=O)c1noc2c1CCCC2,30% (inactive),
Oc1ccc(CNc2ccccc2O)cc1,,44.7 µM (active)
CC(=O)c1c(C)n(S(=O)(=O)c2ccc(Cl)cc2)c2ccc(NS(=O)(=O)c3ccc(Cl)cc3)cc12,-19.7% (inactive),
COc1cc(/C=C(\C#N)c2nc3c(s2)CC(C)CC3)ccc1O (centres undefined),,50.1 µM (active)
CC(NC(=O)c1cc2c(=O)n3ccccc3nc2n(C(C)C)c1=N)c1ccccc1 (centres undefined),1.9% (inactive),
O=C(COC(=O)c1ccco1)NCc1ccc(Cl)cc1,-1.66% (inactive),
CCCN(C(=O)Cn1cc(S(=O)(=O)N2CCN(c3ccccc3F)CC2)c2ccccc2c1=O)c1cccc(C)c1,-10.3% (inactive),

SMILES,"activity change, negative = inhibition",Potency
COC(=O)c1ccc(Cn2c(SCC(=O)N(C)c3ccccc3)nc3ccccc32)cc1,-17.4% (inactive),
Cc1cc(C(=O)N/N=C/c2ccccn2)c2ccccc2n1,13% (inactive),
COc1ccc2c(c1)C(C)=CC(C)(C)N2C(=O)Nc1ccccc1,,50.1 µM (active)
CCOc1c(CNCc2ccc(C(=O)O)cc2)cccc1OC,-3.23% (inactive),
CCOc1ccc(CNC(=O)c2ccc3c(c2)nnn3C2CCCC2)cc1,-2.27% (inactive),
COc1ccc(NC(=O)c2sc3nc[nH]c(=O)c3c2C)cc1,-19.2% (inactive),
O=C(CN1C(=O)COc2ccc(S(=O)(=O)N3CCOCC3)cc21)N1CCN(c2cccc(Cl)c2)CC1,-21.7% (inactive),
CC(=O)Nc1cccc(NC(=O)CSc2cn(CC(=O)N3CCCC3)c3ccccc23)c1,-15.1% (inactive),
CC(C)c1ccc2oc(-c3cc(NC(=O)c4cccs4)ccc3Cl)nc2c1,-2.9% (inactive),
Brc1ccc(OCCn2ccnc2)cc1,-4.22% (inactive),
COc1ccccc1C(=O)Nc1c(C(=O)Nc2ccc(C)cc2)oc2ccccc12,-20.1% (inactive),
Cc1ccn2c(=O)nc(SCC(=O)NCc3ccc(F)cc3)nc2c1,7.72% (inactive),
O=c1[nH]n2c(=O)c3c([nH]c2c1N=Nc1ccccc1)CCC3,,39.8 µM (active)
COc1cc([N+](=O)[O-])ccc1NC(=O)CN1CCCC1,-7.99% (inactive),
CCc1ccc(NC(=O)CSc2nc3c([nH]c4ccccc43)c(=O)n2-c2cccc(OC)c2)cc1,-13.9% (inactive),
O=C(Nc1ccccc1-c1ccccc1)c1ccccc1[N+](=O)[O-],-5.53% (inactive),
CC(C)NC(=O)C1CCC(Cn2c(=O)c3sccc3n(Cc3ccc(F)cc3)c2=O)CC1 (centres undefined),-5.59% (inactive),
CCOc1ccc(NC(=O)C2CCN(S(=O)(=O)c3cc(-c4noc(C)n4)ccc3C)CC2)cc1,4.51% (inactive),
Cc1ccc(NC2=C(c3ccc(C(F)(F)F)cc3)C(=O)c3ccccc32)cc1F,-12.8% (inactive),
COc1ccc(-c2csc(-c3c(N)c(C(=O)c4ccc(OC)c(OC)c4)n4ccccc34)n2)cc1,1.95% (inactive),
Cc1nn(CC(=O)N/N=C/c2ccc(F)cc2)c(C)c1[N+](=O)[O-],4.73% (inactive),
CCN1CCN(c2ncnc3c2cnn3-c2ccc(C)c(C)c2)CC1,-2.62% (inactive),
Cc1ccc(NC(=O)CC2S/C(=N/N=C3\CCCc4ccccc43)NC2=O)cc1 (centres undefined),-32% (inactive),
O=C(C1=C(O)C(=O)N(CCOCCO)C1c1ccccn1)c1cccs1 (centres undefined),,50.1 µM (active)
Cc1c(-c2nc(-c3ccc4c(c3)OCO4)no2)nnn1-c1ccc(Br)cc1F,-12.6% (inactive),

SMILES,"activity change, negative = inhibition",Potency
Cc1ccc(NC(=O)c2cc(S(=O)(=O)NCCC3=CCCCC3)ccc2F)cc1C,-1.61% (inactive),
CCN(C(=O)Cn1cnc2sc(C)c(S(=O)(=O)N3CCN(c4ncccn4)CC3)c2c1=O)c1ccccc1F,-1.72% (inactive),
Cc1ccc(-n2c(=O)c3cccnc3n2CC(=O)Nc2ccccc2C(F)(F)F)cc1C,12.9% (inactive),
COc1ccc(-c2nc(C)c(CCNC(=O)c3ccc(C(F)(F)F)cc3)s2)cc1OC,3.9% (inactive),
O=C(C1CCN(S(=O)(=O)c2cnc[nH]2)CC1)N1CCN(Cc2ccc3c(c2)OCO3)CC1,-16.5% (inactive),
COc1ccc(/C=C(\C#N)C(=O)OCC(=O)N(C)C2CCS(=O)(=O)C2)cc1 (centres undefined),12.8% (inactive),
CCCCc1nnc(NC(=O)CSc2nc(C)cc(=O)[nH]2)s1,-6.69% (inactive),
O=c1ccnc(Nc2ccc(Cl)cc2)[nH]1,5.51% (inactive),
CCOc1cc(/C=C2\C(=N)N3N=C(C)SC3=NC2=O)ccc1OCCOc1ccccc1,-2.46% (inactive),
CC1=C(c2ccc(C)c(C)c2)S(=O)(=O)NC1=NCc1ccccc1Cl,-20.8% (inactive),
Cc1ccnc(N2CCCC(C(=O)NC3CC3)C2)n1 (centres undefined),1.89% (inactive),
Cc1ccccc1OCC(=O)Nc1nnc(S(=O)(=O)N2CCCC2)s1,,inactive and 3.55 µM (active)
CCn1c(SCC(=O)Nc2ccc3c(c2)OCCO3)nnc1-c1ccncc1,4.75% (inactive),
CC(=O)N1CCN(CC(=O)Nc2ccc(C)c(F)c2)CC1,,44.7 µM (active)
COc1cccc2sc(NNC(=O)c3nc4ccccc4s3)nc12,,35.5 µM (active)
Cc1cccc(Cn2c(SCc3ccc(C(=O)N4CCC(C)CC4)cc3)nc3ccncc32)c1,-16.1% (inactive),
Oc1ccccc1CN1CCN(C(c2ccccc2)c2ccccc2)CC1,,50.1 µM (active)
CCC(CC)c1nn2cc(-c3ccccc3)nc2s1,12.6% (inactive),
CN(CCOc1ccccc1)C(=O)c1cc(-c2ccco2)nc2ccccc12,,44.7 µM (active)
O=c1c2ccccc2c(-c2ccc(Br)cc2)nn1Cc1ccccc1,1.98% (inactive),
O=C(CCCOc1ccccc1)Nc1cccc(C(=O)O)c1,0.447% (inactive),
O=C(O)c1ccccc1NC(=O)c1ccccc1-c1ccccc1C(=O)O,1.8% (inactive),
O=C(CSc1ncc(S(=O)(=O)c2ccc(Br)cc2)c(=O)[nH]1)Nc1ccc2c(c1)OCCO2,-25.2% (inactive),
COc1ccc(-c2cn3ccc(C)cc3n2)cc1,-17% (inactive),

# Reference: PubChem BioAssay AID504333 (National Center for Advancing Translational Sciences (NCATS), 2011)
